# Where “and” joins values, the source holds several entries; their conditions need not be identical. Identical values can stand only once. Inconclusive results are not listed. Calls of active or inactive are those of the source. Calls come from the whole dose curve; as a rule, active = well fitted cell-killing curve with a large enough effect in the repeat runs; inconclusive = weak or mixed curves, or effect the other way; inactive = no such curve, though single readings can be large or run the other way.
# Experiment: qHTS assay to identify small molecule agonists of the vitamin D receptor (VDR) signaling pathway - cell viability counter screen (AID 743224); note: nearly all actives have a fitted effect of over 50% in size
# Details: VDR-bla HEK293T viability, CellTiter-Glo luminescence, 16 h; series mostly up to 62.6 µM
# Excerpt: U.S. Tox21 Program National Center for Advancing Translational Sciences [NCATS] NIH Chemical Genomics Center [NCGC] U.S. Environmental Protection Agency [EPA] National Institutes of Environmental Health Sciences [NIEHS] National Toxicology Program [NTP] U.S. Food and Drug Administration [FDA] Tox21 Assay Overview: The vitamin D receptor (VDR), a member of nuclear hormone receptor superfamily, plays a critical role in calcium homeostasis and bone metabolism. It is also involved in cell differentiation and growth, and thrombogenicity. […] The cytotoxicity of the Tox21 compound library against the VDR-bla cell line was tested in parallel by measuring the cell viability using CellTiter-Glo assay (Promega, Madison, WI) in the same wells.
# Tox21 Assay Protocol Summary: VDR-bla cells were dispensed at 2,000 cells/6 uL/well into black wall/clear-bottom 1536-well plates using a Multidrop Combi (Thermo Fisher Scientific, Waltham, MA) dispenser. After the assay plates were incubated at a 37C and 5% CO2 for 4 h, 23 nL of compounds dissolved in DMSO, positive controls or DMSO only was transferred to the assay plate by a Pintool station (Kalypsys, San Diego, CA). The plates were incubated at 37C and 5% CO2 for 16 h. After 1 uL of LiveBLAzerTM B/G FRET substrate was added using a Bioraptr Flying Reagent Dispenser (FRD) workstation (Beckman Coulter, Indianapolis, IN, USA), the plates were incubated at room temperature for 2 h, and fluorescence intensity was measured by an Envision plate reader (PerkinElmer, Shelton, CT). For cell viability readout that measures cytotoxicity, 3 ul/well of CellTiter-Glo reagent was added into the assay plates using a FRD. After 30 min incubation at room temperature, the luminescence intensity in the plates was measured using a ViewLux (PerkinElmer) plate reader.
# Potency is the fitted concentration of half-maximal effect.
row,Compound,Potency
1,NNc1nc(-c2ccc(N)cc2)cs1,inactive
2,CCC(C)Nc1ccc(NC(C)CC)cc1 (stereo not given),17.7 µM (active)
3,CCC1OCC(COc2ccc(Oc3ccccc3)cc2)O1 (stereo not given),49 µM (active)
4,Clc1ccc2nsnc2c1NC1=NCCN1,inactive
5,CC(C)(C)C(=O)OCOC(=O)C1N2C(=O)CC2S(=O)(=O)C1(C)C (stereo not given),inactive
6,CC[C@H]1O[C@]2(CC[C@@H]1C)C[C@@H]1C[C@@H](C/C=C(\C)C[C@@H](C)/C=C/C=C3\CO[C@@H]4[C@H](O)C(C)=C[C@@H](C(=O)O1)[C@]34O)O2,17.2 µM (active)
7,NNC(=O)c1cccc(C(=O)NN)c1,inactive
8,O=C(Oc1cccc2cccnc12)c1ccccc1,3.76 µM (active)
9,CCCC(C)c1ccccc1O (stereo not given),inactive
10,Cc1cc(=O)oc2cc(N(C)C)ccc12,inactive
11,CCCCCCCCCCC=O,inactive
12,Nc1ccccc1O,inactive
13,CC(C)=CCOc1ccc(/C=C/C(=O)c2ccc(OCC=C(C)C)cc2OCC(=O)O)cc1,inactive
14,CSc1ccc(C(=O)c2[nH]c(=O)[nH]c2C)cc1,inactive
15,CCCCCCCCCCCC[N+](C)(C)CCCCCCCCCCCC,19.5 µM (active)
16,O=C(Nc1ccc(Oc2ccc(Cl)cc2)c(Cl)c1)c1cc(I)cc(I)c1O,18.8 µM (active)
17,On1ccccc1=S,0.61 µM (active)
18,O=C(OCC1CO1)C1CCCCC1C(=O)OCC1CO1 (stereo not given),inactive
19,[O-][n+]1ccccc1SSc1cccc[n+]1[O-],0.164 µM (active)
20,CCOc1ccc2nc3cc(N)ccc3c(N)c2c1,inactive

row,Compound,Potency
1,O=C(O)c1ccc(Cl)c(Cl)c1,inactive
2,O=c1[nH]sc2ccccc12,12.3 µM (active)
3,OC1(c2ccc(Cl)c(C(F)(F)F)c2)CCN(CCCC(c2ccc(F)cc2)c2ccc(F)cc2)CC1,13.3 µM (active)
4,CCCCCCCC[P+](CCCCCCCC)(CCCCCCCC)CCCCCCCC,3.45 µM (active)
5,[Cl][Bi]([Cl])([c]1ccccc1)([c]1ccccc1)[c]1ccccc1,3.87 µM (active)
6,CN(C)C(=O)C1(N2CCCCC2)CCN(CC[C@@]2(c3ccc(Cl)c(Cl)c3)CN(C(=O)c3ccccc3)CCO2)CC1,20.4 µM (active)
7,C=CC(=O)OCC(CO)(COC(=O)C=C)COC(=O)C=C,12.3 µM (active) and 13.8 µM (active)
8,Nc1c(Cl)cc(Cl)cc1Cl,inactive
9,CCCCCCCCCCCCCCCCCC[N+](C)(C)Cc1ccccc1,13.9 µM (active)
10,CCCCCCCCCOC(=O)c1ccc(O)cc1,17.1 µM (active)
11,CC(C)c1ccc2c(c1)CC[C@H]1[C@](C)(CN)CCC[C@]21C,17.4 µM (active)
12,NC(=O)N1C(=O)C(C(=O)c2cc(Cl)cs2)c2cc(F)c(Cl)cc21 (stereo not given),21.9 µM (active)
13,Cc1ccc(O)c(C(C)(C)C)c1,19.5 µM (active)
14,O=c1cc(-c2ccc(O)cc2)oc2cc(O)cc(O)c12,inactive
15,Cc1cc(O)c(C(C)(C)C)cc1C(C)(C)C,19.5 µM (active)
16,C[n+]1ccn(Cc2ccccc2)c1,inactive
17,CCOC(=O)O[C@H](C)OC(=O)c1ccc2c(c1)cc(C(=O)NC1CCN(C(C)C)CC1)n2Cc1cc(-c2ccc(Cl)s2)on1,14.5 µM (active)
18,COc1cc(-c2ccc(N=C=O)c(OC)c2)ccc1N=C=O,inactive
19,CCOc1nc2cccc(C(=O)OC(C)OC(=O)OC3CCCCC3)c2n1Cc1ccc(-c2ccccc2-c2nn[nH]n2)cc1 (stereo not given),27.5 µM (active)
20,Clc1ccc(C(Cn2ccnc2)OCc2ccc(Sc3ccccc3)cc2)c(Cl)c1 (stereo not given),33.5 µM (active)
